The source of these data is the supplement of paper PMC12282887.

For this assay, the system named is E. coli BW25113 marRABp lux reporter. The assay can be described thus: promoter activity interaction Z-score (Lux/OD deviation from empty-vector control); higher = stronger promoter induction by the compound. The method, then:
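E. coli BW25113 (wild type or ΔmarA/ΔsoxS/Δrob) carrying pTU175 luxCDABE promoter reporters was grown in LB in 384-well plates at 37°C with each of 94 compounds at 4 two-fold concentrations, in biological duplicates. Luminescence and OD600 were read every 30 min for 12 h and integrated as AUC over 8 h (0-8 h WT, 1-9 h mutants). Lux AUC was divided by OD AUC; the interaction score is the residual of a Huber robust fit of each promoter against the empty-vector control, then Z-transformed per promoter.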

The mark [1] stands for this setting: 0.13 µg/ml, genetic background: wild type.
[2] abbreviates: 0.13 µg/ml, genetic background: ΔmarA.
Setting [3] is: 0.13 µg/ml, genetic background: Δrob.
[4] abbreviates: 0.13 µg/ml, genetic background: ΔsoxS.

± gives the standard deviation of the averaged measurements.

In the case of `CCN1CCN(C(=O)N[C@@H](C(=O)N[C@@H]2C(=O)N3[C@@H]2SC(C)(C)[C@@H]3C(=O)O)c2ccccc2)C(=O)C1=O` [Piperacillin], the “promoter activity interaction Z-score” value (0.034 µg/ml, genetic background: wild type) was -0.259 ± 0.22; the “promoter activity interaction Z-score” value (0.034 µg/ml, genetic background: ΔmarA) is -0.115 ± 0.2; the “promoter activity interaction Z-score” value (0.034 µg/ml, genetic background: Δrob) was -0.137 ± 0.032; the “promoter activity interaction Z-score” value (0.034 µg/ml, genetic background: ΔsoxS) was -0.285 ± 0.24; the “promoter activity interaction Z-score” value (0.067 µg/ml, genetic background: wild type) came out at 0.0282 ± 0.023; the “promoter activity interaction Z-score” value (0.067 µg/ml, genetic background: ΔmarA) was -0.147 ± 0.33. For the same compound, the “promoter activity interaction Z-score” value by setting is: (0.067 µg/ml, genetic background: Δrob) -0.102 ± 0.11; (0.067 µg/ml, genetic background: ΔsoxS) -0.225 ± 0.29; under setting [1], -0.0179 ± 0.059; under setting [2], -0.0535 ± 0.27; under setting [3], -0.134 ± 0.096; under setting [4], -0.159 ± 0.072. The “promoter activity interaction Z-score” value was -0.12 ± 0.057 (0.27 µg/ml, genetic background: wild type); -0.117 ± 0.15 (0.27 µg/ml, genetic background: ΔmarA); -0.0506 ± 0.1 (0.27 µg/ml, genetic background: Δrob); -0.145 ± 0.44 (0.27 µg/ml, genetic background: ΔsoxS).

Turning to `CNC(C)C1CCC(N)C(OC2C(N)CC(N)C(OC3OCC(C)(O)C(NC)C3O)C2O)O1` (stereo not drawn) [Gentamicin], the “promoter activity interaction Z-score” value under setting [1] was -0.229 ± 0.24; the “promoter activity interaction Z-score” value under setting [2] was -0.193 ± 0.19; the “promoter activity interaction Z-score” value under setting [3] is -0.0111 ± 0.062; the “promoter activity interaction Z-score” value under setting [4] stood at 0.027 ± 0.11; the “promoter activity interaction Z-score” value (0.26 µg/ml, genetic background: wild type) is -0.22 ± 0.026; the “promoter activity interaction Z-score” value (0.26 µg/ml, genetic background: ΔmarA) is -0.108 ± 0.19. In addition, the “promoter activity interaction Z-score” value (0.26 µg/ml, genetic background: Δrob) was -0.0765 ± 0.087; the “promoter activity interaction Z-score” value (0.26 µg/ml, genetic background: ΔsoxS) turned out to be 0.17 ± 0.086; the “promoter activity interaction Z-score” value (0.52 µg/ml, genetic background: wild type) is 0.575 ± 0.65; the “promoter activity interaction Z-score” value (0.52 µg/ml, genetic background: ΔmarA) was 0.543 ± 0.31; the “promoter activity interaction Z-score” value (0.52 µg/ml, genetic background: Δrob) amounted to 0.678 ± 1; the “promoter activity interaction Z-score” value (0.52 µg/ml, genetic background: ΔsoxS) came out at 0.166.
